This is part of a sample that, as a whole, favours compounds with a hit. Of some 83,000 tested, about 20% had one in any assay.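 In brief: 96-well plates, 48 h treatment, single concentration, percent growth endpoint.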 Values without a mark were called inactive. The source made the active and inactive calls. How the source made its calls: active means growth percent below 10; inactive means the rest.

In this assay the test system is HCT-116 colon. In words: NCI-60 one-dose screen, 48 h (100 = growth as untreated, 0 = no growth, -100 = all killed). Particulars: 10 µM unless noted.
As for `COc1cccc([C@H]2c3[nH]c4ccccc4c3C[C@H]3C(=O)N(CCCCCCC(=O)NO)CC(=O)N23)c1`, the growth is 35.3%.

In the case of `Clc1ccc(CNc2c3ccccc3nc3ccccc23)cc1`, the growth is 15.7%.

With `COC(=O)c1c2c(c(C)[n+]([O-])c1C)C(=O)C=C(NCc1ccc(Br)cc1)C2=O`, the growth was -17.2% (active).

Take `COc1ccc(C/C(C)=C(/c2ccc(OCCN3CCCCC3)cc2)c2ccc(OC(=O)NCc3ccccc3)cc2)cc1`: the growth was -90.3% (active).

Consider `O=C1c2cccc(NCCN=Cc3cc(O)ccc3O)c2C(=O)c2c(NCCN=Cc3cc(O)ccc3O)cccc21`, for which the growth is -17.3% (active).

As for `CS(=O)(=O)c1cccc(-c2c(-c3cccc(OS(N)(=O)=O)c3)nc3sccn23)c1`, the growth was 97.9%.

As to `CCCCC[C@@H]1Cc2cc(O)c(C(=O)O)c3c2[C@H](C[C@]2(OC[C@@H](CC(=O)[C@@](C)(CC)C(=O)OC)[C@@H]2C)O3)O1`, the growth is 111%.

Consider `Cc1ccc(Cl)cc1Nc1nc(C(F)(F)F)ccc1C(=O)N/N=C/c1cccnc1`, for which the growth was 25%.

As to `CCCC(O)Cn1ncc(C(=O)OCC)c1NC(=O)NCc1ccccc1F` (configuration not stated), the growth is 73.8%.

As for `COc1ccc(-c2nc(/C=C3\SC(=NCc4ccccc4)NC3=O)c3ccccn23)cc1`, the growth was -97.2% (active).

For the compound `COc1cccc(NC(=O)Cn2cc(CN3CCN(c4ccnc5cc(Cl)ccc45)CC3)nn2)c1`, the growth is 97%.

In the case of `CO[C@H]1/C=C(/C)CCC[C@H](C)[C@H](O)[C@@H](C)C(=O)C(C)(C)[C@@H](O)CC(=O)O[C@@H]1/C(C)=C/c1csc(C)n1`, the growth is 9.39% (active).

Values taken from PubChem BioAssay (NCI).
